# Reference: publication PMC7862700, “An all-to-all approach to the identification of sequence-specific readers for epigenetic DNA modifications on cytosine”
# What was measured:
# Assay in all cases: DAPPL (digital affinity profiling via proximity ligation, sequencing); 10 mM Tris-HCl pH 7.5, 50 mM NaCl, 1 mM DTT, 4% glycerol, room temperature, 30 min; GST-TFs on glutathione beads, 16-mer random dsDNA library, 0.1% formaldehyde crosslink after washing; high values mean tight binding
# FLI1 = biological target: T1, FLI1 (Homo sapiens, UniProt Q01543 1-452); conditions: protein: recombinant; tags: N-terminal GST; dsDNA, one strand shown
# T1 sequence: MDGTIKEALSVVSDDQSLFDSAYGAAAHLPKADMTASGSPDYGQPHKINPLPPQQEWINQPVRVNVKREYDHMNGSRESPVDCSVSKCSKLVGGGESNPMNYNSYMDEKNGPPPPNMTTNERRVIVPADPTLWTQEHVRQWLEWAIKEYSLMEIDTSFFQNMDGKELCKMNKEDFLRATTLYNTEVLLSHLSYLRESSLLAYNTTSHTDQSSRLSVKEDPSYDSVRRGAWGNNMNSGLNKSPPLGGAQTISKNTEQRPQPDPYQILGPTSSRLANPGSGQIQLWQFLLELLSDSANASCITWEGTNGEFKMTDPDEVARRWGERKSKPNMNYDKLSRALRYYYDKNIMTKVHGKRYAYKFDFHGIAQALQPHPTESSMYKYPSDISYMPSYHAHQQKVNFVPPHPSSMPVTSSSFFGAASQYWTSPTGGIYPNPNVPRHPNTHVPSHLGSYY
# How it was run: (§1)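 A tag-only sample was pooled with DNA-barcoded human transcription factors that had been expressed in yeast as GST fusions and captured on glutathione beads. The pools were incubated for 30 min at room temperature with 200 nmole of a random double-stranded 16-mer DNA library in Tris/NaCl/DTT/glycerol buffer, then washed, crosslinked with 0.1% formaldehyde, proximity-ligated (BsaI/T4 ligase, 1 h, 37 °C), PCR-amplified and sequenced on an Illumina NextSeq500. Binding signal is each hexamer's read frequency for a factor divided by its frequency for the tag-only sample.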
# ELK1 = biological target: T2, ELK1 (Homo sapiens, UniProt P19419 1-428); conditions: protein: recombinant; tags: N-terminal GST; dsDNA, one strand shown
# T2 sequence: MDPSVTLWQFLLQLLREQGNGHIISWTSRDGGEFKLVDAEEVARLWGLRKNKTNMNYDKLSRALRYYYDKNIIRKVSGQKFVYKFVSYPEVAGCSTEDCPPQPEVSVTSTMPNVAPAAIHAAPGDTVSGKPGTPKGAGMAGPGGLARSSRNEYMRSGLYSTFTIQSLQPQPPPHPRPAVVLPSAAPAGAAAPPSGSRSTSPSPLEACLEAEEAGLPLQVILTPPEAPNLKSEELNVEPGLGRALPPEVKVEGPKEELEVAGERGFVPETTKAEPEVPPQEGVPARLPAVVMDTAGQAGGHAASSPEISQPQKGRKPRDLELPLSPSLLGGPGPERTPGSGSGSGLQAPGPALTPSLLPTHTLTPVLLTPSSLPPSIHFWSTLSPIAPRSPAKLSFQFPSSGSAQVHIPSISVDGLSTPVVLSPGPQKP
# How it was run: as §1
# GABPA = biological target: T3, GABPA (Homo sapiens, UniProt Q06546 1-454); conditions: protein: recombinant; tags: N-terminal GST; dsDNA, one strand shown
# T3 sequence: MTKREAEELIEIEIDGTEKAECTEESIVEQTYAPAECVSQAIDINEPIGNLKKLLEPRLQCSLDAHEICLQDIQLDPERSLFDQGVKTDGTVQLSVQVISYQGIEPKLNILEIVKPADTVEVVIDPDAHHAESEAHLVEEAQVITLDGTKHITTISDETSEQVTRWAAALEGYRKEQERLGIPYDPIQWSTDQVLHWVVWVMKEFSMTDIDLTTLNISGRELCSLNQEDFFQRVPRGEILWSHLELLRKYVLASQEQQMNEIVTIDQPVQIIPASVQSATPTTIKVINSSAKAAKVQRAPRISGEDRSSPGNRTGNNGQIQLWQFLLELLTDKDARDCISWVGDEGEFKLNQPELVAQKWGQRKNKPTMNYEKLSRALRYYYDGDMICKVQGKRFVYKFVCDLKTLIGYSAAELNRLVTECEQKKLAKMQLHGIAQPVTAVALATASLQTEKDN
# How it was run: as §1
# ERG = biological target: T4, ERG (Homo sapiens, UniProt P11308 1-479); conditions: protein: recombinant; tags: N-terminal GST; dsDNA, one strand shown
# T4 sequence: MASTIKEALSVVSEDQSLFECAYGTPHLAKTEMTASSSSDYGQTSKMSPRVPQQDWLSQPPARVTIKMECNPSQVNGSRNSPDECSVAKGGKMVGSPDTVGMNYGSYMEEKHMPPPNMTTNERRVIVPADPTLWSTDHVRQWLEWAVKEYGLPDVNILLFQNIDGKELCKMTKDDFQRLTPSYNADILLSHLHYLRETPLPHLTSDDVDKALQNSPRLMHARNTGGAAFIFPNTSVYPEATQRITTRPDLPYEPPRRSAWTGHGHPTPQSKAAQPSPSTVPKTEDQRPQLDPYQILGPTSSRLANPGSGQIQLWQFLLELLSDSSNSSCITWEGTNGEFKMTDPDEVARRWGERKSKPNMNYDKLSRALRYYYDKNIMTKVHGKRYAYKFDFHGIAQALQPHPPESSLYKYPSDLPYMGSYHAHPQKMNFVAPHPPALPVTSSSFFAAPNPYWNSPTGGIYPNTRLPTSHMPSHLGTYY
# How it was run: as §1
# ELF1 = ELF1 (Homo sapiens, UniProt P32519 1-619); conditions: protein: recombinant; tags: N-terminal GST; dsDNA, one strand shown
# Chain of ELF1 (P32519 whole entry): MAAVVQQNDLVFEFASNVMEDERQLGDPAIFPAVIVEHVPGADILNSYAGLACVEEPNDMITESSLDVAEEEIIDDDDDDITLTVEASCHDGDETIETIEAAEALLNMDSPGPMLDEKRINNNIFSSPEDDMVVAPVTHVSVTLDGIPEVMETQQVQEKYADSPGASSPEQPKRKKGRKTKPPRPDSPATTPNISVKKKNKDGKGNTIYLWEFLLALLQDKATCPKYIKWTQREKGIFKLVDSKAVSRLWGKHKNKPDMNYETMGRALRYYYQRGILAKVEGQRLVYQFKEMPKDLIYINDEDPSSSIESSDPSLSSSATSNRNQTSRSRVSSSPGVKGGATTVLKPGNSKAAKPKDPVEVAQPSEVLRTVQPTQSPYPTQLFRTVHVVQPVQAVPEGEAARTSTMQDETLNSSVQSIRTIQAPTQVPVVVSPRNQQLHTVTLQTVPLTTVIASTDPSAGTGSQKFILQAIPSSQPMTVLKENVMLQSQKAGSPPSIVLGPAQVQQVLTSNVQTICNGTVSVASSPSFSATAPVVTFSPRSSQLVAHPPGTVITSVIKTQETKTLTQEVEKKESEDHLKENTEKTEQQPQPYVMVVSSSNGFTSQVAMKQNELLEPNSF
# How it was run: as §1
# EHF = biological target: T5, EHF (Homo sapiens, UniProt Q9NZC4 1-300); conditions: protein: recombinant; tags: N-terminal GST; dsDNA, one strand shown
# T5 sequence: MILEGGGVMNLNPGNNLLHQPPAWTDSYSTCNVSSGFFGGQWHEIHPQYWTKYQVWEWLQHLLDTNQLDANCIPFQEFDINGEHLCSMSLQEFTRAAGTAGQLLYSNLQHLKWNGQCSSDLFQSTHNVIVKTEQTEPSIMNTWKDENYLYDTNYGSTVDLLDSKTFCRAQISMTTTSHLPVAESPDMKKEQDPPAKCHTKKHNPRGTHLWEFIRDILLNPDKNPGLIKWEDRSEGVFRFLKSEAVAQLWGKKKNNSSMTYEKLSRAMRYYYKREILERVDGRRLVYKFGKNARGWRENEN
# How it was run: as §1
# SPI1 = SPI1 (Homo sapiens, UniProt P17947 1-270); conditions: protein: recombinant; tags: N-terminal GST; dsDNA, one strand shown
# How it was run: as §1
# SPIB = SPIB (Homo sapiens, UniProt Q01892 1-262); conditions: protein: recombinant; tags: N-terminal GST; dsDNA, one strand shown
# Chain of SPIB (Q01892 whole entry): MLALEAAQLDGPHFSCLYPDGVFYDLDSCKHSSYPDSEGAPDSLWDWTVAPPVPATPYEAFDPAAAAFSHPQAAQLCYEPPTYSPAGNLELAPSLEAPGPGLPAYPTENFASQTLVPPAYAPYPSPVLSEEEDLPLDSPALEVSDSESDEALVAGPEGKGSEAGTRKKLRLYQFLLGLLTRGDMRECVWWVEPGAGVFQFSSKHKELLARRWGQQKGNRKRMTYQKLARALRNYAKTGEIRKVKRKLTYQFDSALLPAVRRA
# How it was run: as §1
# ELK3 = biological target: T6, ELK3 (Homo sapiens, UniProt P41970 1-407); conditions: protein: recombinant; tags: N-terminal GST; dsDNA, one strand shown
# T6 sequence: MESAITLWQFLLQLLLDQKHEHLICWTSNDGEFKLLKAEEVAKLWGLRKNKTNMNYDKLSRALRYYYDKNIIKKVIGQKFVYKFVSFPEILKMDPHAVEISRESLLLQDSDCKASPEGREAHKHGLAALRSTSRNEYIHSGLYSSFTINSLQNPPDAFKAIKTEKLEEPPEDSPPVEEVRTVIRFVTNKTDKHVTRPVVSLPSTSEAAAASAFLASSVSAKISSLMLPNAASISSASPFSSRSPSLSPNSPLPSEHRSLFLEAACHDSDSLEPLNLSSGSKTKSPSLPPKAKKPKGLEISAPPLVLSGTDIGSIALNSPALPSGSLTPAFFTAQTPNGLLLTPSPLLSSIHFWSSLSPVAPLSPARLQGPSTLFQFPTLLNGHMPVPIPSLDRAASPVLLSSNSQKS
# How it was run: as §1
# FEV = biological target: T7, FEV (Homo sapiens, UniProt Q99581 1-238); conditions: protein: recombinant; tags: N-terminal GST; dsDNA, one strand shown
# T7 sequence: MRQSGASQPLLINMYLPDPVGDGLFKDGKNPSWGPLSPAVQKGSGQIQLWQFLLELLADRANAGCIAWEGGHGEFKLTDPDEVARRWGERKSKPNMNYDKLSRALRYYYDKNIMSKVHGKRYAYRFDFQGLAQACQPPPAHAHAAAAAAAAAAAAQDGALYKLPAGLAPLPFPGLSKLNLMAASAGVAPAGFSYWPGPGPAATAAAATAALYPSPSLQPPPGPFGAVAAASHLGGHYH
# How it was run: as §1
# ETV5 = ETV5 (Homo sapiens, UniProt P41161 1-510); conditions: protein: recombinant; tags: N-terminal GST; dsDNA, one strand shown
# Chain of ETV5 (P41161 whole entry): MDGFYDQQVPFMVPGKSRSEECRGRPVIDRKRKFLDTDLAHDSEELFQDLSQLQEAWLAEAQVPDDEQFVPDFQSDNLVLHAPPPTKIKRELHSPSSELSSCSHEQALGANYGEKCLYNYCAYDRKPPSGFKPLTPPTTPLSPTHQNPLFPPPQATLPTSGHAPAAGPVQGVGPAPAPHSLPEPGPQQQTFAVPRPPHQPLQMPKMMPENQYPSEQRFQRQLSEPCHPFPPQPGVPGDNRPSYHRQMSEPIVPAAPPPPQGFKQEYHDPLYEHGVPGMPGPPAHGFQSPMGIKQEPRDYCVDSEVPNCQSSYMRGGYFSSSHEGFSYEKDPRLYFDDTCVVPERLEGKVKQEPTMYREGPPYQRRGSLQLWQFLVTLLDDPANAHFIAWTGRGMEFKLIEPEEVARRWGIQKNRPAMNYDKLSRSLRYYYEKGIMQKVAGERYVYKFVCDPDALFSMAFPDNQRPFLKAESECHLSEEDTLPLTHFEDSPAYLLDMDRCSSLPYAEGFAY
# How it was run: as §1
# HSF1 = HSF1 (Homo sapiens, UniProt Q00613 1-529); conditions: protein: recombinant; tags: N-terminal GST; chain copies: 3; dsDNA, one strand shown
# Chain of HSF1 (Q00613 whole entry): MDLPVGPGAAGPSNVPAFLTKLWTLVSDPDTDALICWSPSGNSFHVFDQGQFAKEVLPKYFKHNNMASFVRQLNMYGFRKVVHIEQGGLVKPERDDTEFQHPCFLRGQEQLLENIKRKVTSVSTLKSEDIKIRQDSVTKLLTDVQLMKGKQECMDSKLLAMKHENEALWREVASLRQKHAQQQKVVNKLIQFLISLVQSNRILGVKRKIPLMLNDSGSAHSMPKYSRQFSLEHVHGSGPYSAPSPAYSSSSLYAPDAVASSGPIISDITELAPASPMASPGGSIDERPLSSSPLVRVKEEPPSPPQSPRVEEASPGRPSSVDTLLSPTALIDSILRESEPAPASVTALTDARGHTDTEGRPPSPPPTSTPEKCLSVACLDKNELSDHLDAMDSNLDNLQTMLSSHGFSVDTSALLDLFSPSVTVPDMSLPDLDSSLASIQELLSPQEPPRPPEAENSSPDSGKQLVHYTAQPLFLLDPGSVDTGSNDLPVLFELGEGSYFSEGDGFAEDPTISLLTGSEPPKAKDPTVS
# How it was run: as §1
# SPIC = biological target: T8, SPIC (Homo sapiens, UniProt Q8N5J4 1-248); conditions: protein: recombinant; tags: N-terminal GST; dsDNA, one strand shown
# T8 sequence: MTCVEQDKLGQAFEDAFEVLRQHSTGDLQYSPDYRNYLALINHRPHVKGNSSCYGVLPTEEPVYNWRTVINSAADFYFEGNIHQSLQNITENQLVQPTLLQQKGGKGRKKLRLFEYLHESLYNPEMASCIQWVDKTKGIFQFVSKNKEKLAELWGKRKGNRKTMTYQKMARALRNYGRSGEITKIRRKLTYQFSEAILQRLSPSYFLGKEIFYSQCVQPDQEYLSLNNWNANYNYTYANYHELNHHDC
# How it was run: as §1
# ELF4 = ELF4 (Homo sapiens, UniProt Q99607 1-663); conditions: protein: recombinant; tags: N-terminal GST; dsDNA, one strand shown
# Chain of ELF4 (Q99607 whole entry): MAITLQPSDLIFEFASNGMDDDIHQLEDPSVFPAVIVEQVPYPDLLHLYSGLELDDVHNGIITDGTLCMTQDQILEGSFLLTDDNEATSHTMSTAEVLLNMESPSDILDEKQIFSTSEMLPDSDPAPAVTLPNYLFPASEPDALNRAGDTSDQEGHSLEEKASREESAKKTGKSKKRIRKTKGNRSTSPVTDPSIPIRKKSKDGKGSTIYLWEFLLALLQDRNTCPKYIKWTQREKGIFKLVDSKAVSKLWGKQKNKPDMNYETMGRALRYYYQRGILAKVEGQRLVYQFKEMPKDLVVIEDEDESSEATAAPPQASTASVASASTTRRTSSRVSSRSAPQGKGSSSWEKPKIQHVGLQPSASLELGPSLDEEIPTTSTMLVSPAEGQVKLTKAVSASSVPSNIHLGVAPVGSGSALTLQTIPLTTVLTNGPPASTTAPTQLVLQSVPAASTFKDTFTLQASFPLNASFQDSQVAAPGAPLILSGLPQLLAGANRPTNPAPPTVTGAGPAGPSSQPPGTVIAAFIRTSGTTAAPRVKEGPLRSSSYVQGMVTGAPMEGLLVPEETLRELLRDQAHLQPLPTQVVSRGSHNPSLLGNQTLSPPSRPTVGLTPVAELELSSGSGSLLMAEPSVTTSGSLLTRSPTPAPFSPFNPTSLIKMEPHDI
# How it was run: as §1
# ELK4 = biological target: T9, ELK4 (Homo sapiens, UniProt P28324-2 1-405); conditions: protein: recombinant; tags: N-terminal GST; dsDNA, one strand shown
# T9 sequence: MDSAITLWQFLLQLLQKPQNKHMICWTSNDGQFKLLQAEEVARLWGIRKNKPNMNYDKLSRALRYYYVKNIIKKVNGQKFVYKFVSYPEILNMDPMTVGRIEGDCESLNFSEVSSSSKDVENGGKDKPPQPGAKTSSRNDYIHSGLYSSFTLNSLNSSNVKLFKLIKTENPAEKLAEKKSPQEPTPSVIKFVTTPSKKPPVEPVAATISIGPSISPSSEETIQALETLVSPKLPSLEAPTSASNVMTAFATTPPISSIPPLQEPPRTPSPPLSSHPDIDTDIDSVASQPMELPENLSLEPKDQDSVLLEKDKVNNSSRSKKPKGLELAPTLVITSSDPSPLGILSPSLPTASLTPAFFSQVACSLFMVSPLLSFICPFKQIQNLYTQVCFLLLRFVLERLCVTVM
# How it was run: as §1
# ETV2 = biological target: T10, ETV2 (Homo sapiens, UniProt O00321 1-342); conditions: protein: recombinant; tags: N-terminal GST; dsDNA, one strand shown
# T10 sequence: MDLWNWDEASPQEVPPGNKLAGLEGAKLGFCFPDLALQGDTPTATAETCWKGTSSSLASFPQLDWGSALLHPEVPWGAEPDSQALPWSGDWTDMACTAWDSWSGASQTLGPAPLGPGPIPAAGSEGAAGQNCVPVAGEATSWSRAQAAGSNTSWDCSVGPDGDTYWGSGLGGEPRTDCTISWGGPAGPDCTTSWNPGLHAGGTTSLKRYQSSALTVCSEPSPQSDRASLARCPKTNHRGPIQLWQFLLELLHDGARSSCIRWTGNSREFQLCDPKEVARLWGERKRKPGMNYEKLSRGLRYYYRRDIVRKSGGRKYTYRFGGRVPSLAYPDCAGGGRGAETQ
# How it was run: as §1
# ELF3 = biological target: T11, ELF3 (Homo sapiens, UniProt P78545 1-371); conditions: protein: recombinant; tags: N-terminal GST; dsDNA, one strand shown
# T11 sequence: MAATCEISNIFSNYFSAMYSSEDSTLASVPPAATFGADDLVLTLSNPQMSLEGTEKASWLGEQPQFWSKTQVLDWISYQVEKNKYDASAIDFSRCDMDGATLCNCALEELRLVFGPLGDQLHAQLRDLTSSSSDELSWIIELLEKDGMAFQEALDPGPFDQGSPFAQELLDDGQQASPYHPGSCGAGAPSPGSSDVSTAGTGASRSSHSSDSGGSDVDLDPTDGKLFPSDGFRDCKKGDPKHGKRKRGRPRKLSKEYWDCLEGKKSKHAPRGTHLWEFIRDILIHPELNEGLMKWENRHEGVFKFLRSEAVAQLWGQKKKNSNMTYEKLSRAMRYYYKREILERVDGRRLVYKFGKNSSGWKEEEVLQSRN
# How it was run: as §1
# CRX = CRX (Homo sapiens, UniProt O43186 1-299); conditions: protein: recombinant; tags: N-terminal GST; dsDNA, one strand shown
# Chain of CRX (O43186 whole entry): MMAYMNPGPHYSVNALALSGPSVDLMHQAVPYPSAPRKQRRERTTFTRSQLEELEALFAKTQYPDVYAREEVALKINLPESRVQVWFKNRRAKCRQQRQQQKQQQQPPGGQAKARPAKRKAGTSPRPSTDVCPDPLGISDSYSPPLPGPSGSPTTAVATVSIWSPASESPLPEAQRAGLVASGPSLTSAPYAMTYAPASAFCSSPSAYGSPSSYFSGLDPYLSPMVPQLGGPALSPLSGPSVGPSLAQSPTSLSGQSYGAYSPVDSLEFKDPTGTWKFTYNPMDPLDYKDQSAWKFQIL
# How it was run: as §1
# ETV1 = ETV1 (Homo sapiens, UniProt P50549 1-477); conditions: protein: recombinant; tags: N-terminal GST; dsDNA, one strand shown
# Chain of ETV1 (P50549 whole entry): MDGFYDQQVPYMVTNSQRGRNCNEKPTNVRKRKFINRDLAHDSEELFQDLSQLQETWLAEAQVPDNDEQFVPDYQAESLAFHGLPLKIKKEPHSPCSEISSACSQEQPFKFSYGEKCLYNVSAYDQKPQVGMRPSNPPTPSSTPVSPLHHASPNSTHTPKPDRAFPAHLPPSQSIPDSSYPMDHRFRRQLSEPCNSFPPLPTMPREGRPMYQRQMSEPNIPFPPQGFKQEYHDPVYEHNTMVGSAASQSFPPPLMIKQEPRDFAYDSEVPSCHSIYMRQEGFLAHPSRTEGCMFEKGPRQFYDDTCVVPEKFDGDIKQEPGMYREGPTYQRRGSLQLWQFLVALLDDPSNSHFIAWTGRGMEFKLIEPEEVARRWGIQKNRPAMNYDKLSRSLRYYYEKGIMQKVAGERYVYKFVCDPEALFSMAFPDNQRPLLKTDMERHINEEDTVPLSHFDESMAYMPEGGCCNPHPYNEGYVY
# How it was run: as §1
sequence,measurement,setting,value
ACCCGC,binding signal,FLI1,"1.27 fold enrichment (6-mer frequency, TF over GST control)"
same,binding signal,ELK1,"1.29 fold enrichment (6-mer frequency, TF over GST control)"
same,binding signal,GABPA,"1.35 fold enrichment (6-mer frequency, TF over GST control)"
same,binding signal,ERG,"1.21 fold enrichment (6-mer frequency, TF over GST control)"
same,binding signal,ELF1,"1.33 fold enrichment (6-mer frequency, TF over GST control)"
same,binding signal,EHF,"1.2 fold enrichment (6-mer frequency, TF over GST control)"
same,binding signal,SPI1,"1.32 fold enrichment (6-mer frequency, TF over GST control)"
same,binding signal,SPIB,"1.27 fold enrichment (6-mer frequency, TF over GST control)"
same,binding signal,ELK3,"1.32 fold enrichment (6-mer frequency, TF over GST control)"
same,binding signal,FEV,"1.24 fold enrichment (6-mer frequency, TF over GST control)"
same,binding signal,ETV5,"1.24 fold enrichment (6-mer frequency, TF over GST control)"
same,binding signal,HSF1,"1.13 fold enrichment (6-mer frequency, TF over GST control)"
same,binding signal,SPIC,"1.16 fold enrichment (6-mer frequency, TF over GST control)"
same,binding signal,ELF4,"1.35 fold enrichment (6-mer frequency, TF over GST control)"
same,binding signal,ELK4,"1.39 fold enrichment (6-mer frequency, TF over GST control)"
same,binding signal,ETV2,"1.24 fold enrichment (6-mer frequency, TF over GST control)"
same,binding signal,ELF3,"1.15 fold enrichment (6-mer frequency, TF over GST control)"
same,binding signal,CRX,"1.1 fold enrichment (6-mer frequency, TF over GST control)"
same,binding signal,ETV1,"1.27 fold enrichment (6-mer frequency, TF over GST control)"
